# About 770 (0.77%) of roughly 100,000 compounds were called active. This is one part of a sample in which actives are shown more often than they occur. A number with no mark means an inactive call. Rule as the data show it: active = inhibition above about 50%; inactive = the rest.
# Target: Gag-Pol polyprotein (Human immunodeficiency virus type 1 group M subtype B (isolate HXB2)) (UniProt P04585)
# Assay: RNase H inhibition, HIV 1 Gag Pol polyprotein, FRET biochemical assay, screening (AID 372)
# Details: HIV-1 RT RNase H, FRET RNA/DNA substrate fluorescence; at 10 µM; active compounds read high
row,Structure (SMILES),inhibition
1,Cc1ccc2oc(-c3ccc(C)c(NC(=O)COc4ccccc4C)c3)nc2c1,44%
2,CC1CC(Nc2ccccc2)c2ccccc2N1 (centres undefined),0%
3,NNC(=O)COc1ccccc1-c1ccccc1,14%
4,O=C(COc1ccc2ccccc2c1)Nc1ccccc1C(=O)Nc1ccccc1,54% (active)
5,CS(=O)(=O)N(CC(=O)NCCSCc1ccccc1Cl)c1ccc(Br)cc1,50% (active)
6,O=C1NC(=O)N(Cc2ccco2)C(=O)/C1=C\c1cn(Cc2ccc(Cl)cc2)c2ccccc12,37%
7,Cc1cc(Br)cc(C)c1NC(=O)c1cccnc1,2%
8,O=C1NC(=O)N(c2ccc(Cl)cc2)C(=O)/C1=C/c1cccn1-c1ccccc1,12%
9,Cc1ccc(-c2c3c([nH]c(=S)c2C#N)CCCC3)o1,8%
10,COc1cc(/C=C/c2nc3ccccc3c(=O)n2-c2ccccc2[N+](=O)[O-])ccc1O,35%
11,Cc1ccc(C(C)C)c(OCC(=O)N2CCN(c3ccc([N+](=O)[O-])cc3Cl)CC2)c1,21%
12,O=C(NN1C(=O)/C(=C/c2ccc(O)c(O)c2)SC1=S)c1ccc(Br)cc1,58% (active)
13,Cc1cc(C)nc(NS(=O)(=O)c2ccc(NS(=O)(=O)c3ccc4c(c3)C(=O)c3ccccc3-4)cc2)n1,15%
14,Cc1ccc(C(=O)Nc2ccc(-c3nc4cc(Cl)cc(Cl)c4o3)cc2)cc1,11%
15,COc1ccccc1/C=C/C(=O)c1c(-c2ccccc2)c2cc(C)ccc2[nH]c1=O,59% (active)
16,COc1cc(Cc2ccc(N/C=C/C(=O)c3ccc(Br)cc3)c(OC)c2)ccc1N/C=C/C(=O)c1ccc(Br)cc1,25%
17,COC(=O)C1=C(C(=O)OC)SC2(S1)C(c1ccccc1)=CSC(C(=O)OC)=C2C(=O)OC,54% (active)
18,CCOC(=O)c1sc(NC(=O)C2CC3CCC2C3)c(C(=O)OCC)c1C (centres undefined),10%
19,CCc1ccc(-c2nc3cc(NC(=O)Cc4ccc(Cl)cc4)ccc3o2)cc1,25%
20,CCCCOc1ccc(C(=O)Nc2ccc3c(c2)C(=O)c2ccccc2C3=O)cc1,40%
21,O=C(Nc1ccccc1)c1c(NC(=S)Nc2ccccc2)sc2c1CCCC2,46%
22,COc1ccc(N2C(=O)/C(=C\c3ccc(O)c(O)c3)SC2=S)cc1,77% (active)
23,C=CC(=O)NC1(CCC)CCCCC1,11%
24,O=C(NC(=S)Nc1cc([N+](=O)[O-])ccc1F)c1cccc(I)c1,4%
25,C=CCn1cc(/C=c2\sc3n(c2=O)C(c2ccc(SC)cc2)C(C(=O)OCC)=C(C)N=3)c2ccccc21 (centres undefined),24%
26,O=C(CN1C(=O)c2cccc3cccc(c23)C1=O)NCc1ccc2c(c1)OCO2,5%

row,Structure (SMILES),inhibition
1,CCOC(=O)c1cc(-c2ccccc2)sc1NC(=O)COc1ccccc1[N+](=O)[O-],57% (active)
2,COc1ccc(OCCOC(=O)Nc2ccc(Cl)c(Cl)c2)cc1,34%
3,Cc1nc(SCC(=O)c2ccc(O)c(O)c2)c(C#N)c(CC(C)C)c1C(N)=O,51% (active)
4,COc1ccc2c(c1)c(=O)oc1cc(OCC(=O)c3ccc(F)cc3)ccc12,34%
5,COc1ccccc1CC(=O)Nc1ccc(F)cc1,10%
6,Cc1ccc(N(Cc2ccc(C(=O)N/N=C/c3ccc(OC4CSC4)cc3)cc2)S(C)(=O)=O)cc1C,56% (active)
7,O=C(/C=C/c1ccc(Cl)cc1)Nc1ccc(-c2nc3ccccc3o2)cc1,52% (active)
8,O=C(Nc1ncc(Cc2cccc([N+](=O)[O-])c2)s1)c1cccc([N+](=O)[O-])c1,11%
9,COc1ccc(-c2nnc(NC(C)=O)s2)cc1,0%
10,O=C1N=c2ccccc2=C1c1sc(=S)n(-c2ccc(F)cc2)c1O,12%
11,O=C(NNc1ccc([N+](=O)[O-])cc1)c1ccc([N+](=O)[O-])cc1,5%
12,CC(=O)c1cccc(NC(=O)c2ccc(-c3ccccc3[N+](=O)[O-])o2)c1,13%
13,COc1cc(/C=N/c2sc3c(c2C#N)CCCC3)cc(Br)c1O,15%
14,COc1cccc(C(=O)NNC(=O)C2CCCO2)c1 (centres undefined),4%
15,COc1ccc(-c2csc(/C(C#N)=C\Nc3cccc(Cl)c3Cl)n2)cc1OC,51% (active)
16,COc1cc(C=O)ccc1OCCCCOc1c(C)cc(C)cc1Br,31%
17,COc1ccc2oc(=O)c(-c3csc(Nc4ccccc4Br)n3)cc2c1,8%
18,COc1ccccc1N1CCN(/N=C/C=C\c2ccco2)CC1,8%
19,O=C1NC(=Nc2ccc(O)cc2)S/C1=C\c1ccc([N+](=O)[O-])cc1,4%
20,Cc1ccc(C(=O)Nc2ccc(I)cc2)o1,0%
21,COc1ccc(-c2ccccc2)cc1NCC1CC=CCC1 (centres undefined),21%
22,Cc1cc(C)c(S(=O)(=O)NC(=O)C23CC4CC(CC(C4)C2)C3)c(C)c1,2%
23,CCN(CC)c1ccc(N=Cc2c[nH]c3ccccc23)cc1,4%
24,C=CCOC(=O)C1=C(C)N(CC)C(=O)NC1c1ccc([N+](=O)[O-])cc1 (centres undefined),57% (active)
25,CN1C(=O)C(=C/C=C/c2ccco2)C(=O)N(C)C1=S,16%
26,Cc1ccc(N[C@H]2OC[C@H](O)[C@H](O)[C@H]2O)cc1[N+](=O)[O-],6%

row,Structure (SMILES),inhibition
1,CCOC(=O)c1c2c(n(-c3ccccc3)c1C)C=C(Br)C(=O)C2=O,58% (active)
2,Cc1c(CCNC(=O)c2ccccc2F)c2ccccc2n1Cc1ccccc1,28%
3,Cc1cc(/C=C2/C(=O)NC(=O)N(Cc3ccco3)C2=O)c(C)n1-c1ccc(Cl)cc1,12%
4,O=C(Nc1ccc(Cl)c(-c2nc3ccccc3o2)c1)c1cccc(Br)c1,1%
5,Cc1cccc(NC(=O)/C(=C/c2ccc(Br)cc2)NC(=O)c2ccccc2)c1,51% (active)
6,COc1ccc(-c2nc3cc(NC(=O)c4ccc(F)cc4)ccc3o2)cc1Cl,13%
7,Cc1ccc(S(=O)(=O)Nc2ccc(S(=O)(=O)N3CCOCC3)cc2)cc1[N+](=O)[O-],0%
8,Oc1c(Br)cc(Cl)cc1/C=C/c1ccc2cccc(O)c2n1,15%
9,COc1cccc(C(=O)Nc2ccc(-c3nc4cc(C)ccc4o3)c(O)c2)c1,36%
10,Cc1cc(/C=N/NC(=O)c2cc(Br)c(O)c(Br)c2)c(C)n1-c1cccc([N+](=O)[O-])c1,15%
11,O=C(CN(c1ccc([N+](=O)[O-])cc1)S(=O)(=O)c1ccccc1)NC1CC2CCC1C2 (centres undefined),13%
12,COc1ccc(/C=N/NC(=O)c2ccn[nH]2)cc1COc1ccc(Cl)cc1Cl,5%
13,O/N=C1\CCCc2c1nc(-c1ccc(F)cc1)n2O,0%
14,CCC(C)OC(=O)C1=C(C)NC2=C(C(=O)CC(c3ccc(Cl)cc3)C2)C1c1ccc(OC(C)=O)cc1 (centres undefined),11%
15,O=C1N=c2ccccc2=C1c1sc(=S)[nH]c1O,6%
16,CC1(C)C(c2ccccc2)=[N+]([O-])C2(CCCCC/C2=N\NC(N)=O)N1O (centres undefined),0%
17,NC(N)=NS(=O)(=O)c1ccc(NC(=S)NC(=O)/C=C/c2ccc(Br)cc2)cc1,19%
18,CC(=O)Nc1nc2c(s1)C(=O)NCCC2,5%
19,COc1ccccc1NC(=O)Nc1nnc(-c2ccccc2SCc2ccc(F)cc2)s1,10%
20,COC(=O)c1ccc(NC(=O)c2ccc3c(c2)C(=O)N(c2ccc([N+](=O)[O-])cc2)C3=O)cc1,52% (active)
21,O=[N+]([O-])c1ccc(N2CCCC2)c(C(F)(F)F)c1,21%
22,CCOc1ccc(/C=C2\SC(=S)N(Cc3ccccc3)C2=O)c(OCC)c1,12%
23,CCOc1cc(/C=C2\C(=O)NC(=O)N(c3ccc(Cl)cc3)C2=O)cc(Cl)c1OCC,0%
24,C=CCOc1cccc(/C=N/NC(=O)C(=O)Nc2ccc(C)c(C)c2)c1,1%
25,Cc1ccc(-c2nc(N/N=C/c3ccccc3Cl)c3ccccc3n2)cc1,58% (active)
26,COCCCNC(=O)COc1ccc(Cl)cc1C,10%

row,Structure (SMILES),inhibition
1,COc1ccc(S(=O)(=O)n2nnc3ccccc32)cc1OC,2%
2,Cc1ccc(O)c(/C=N/n2c(-c3ccccc3)n[nH]c2=S)c1,13%
3,COc1ccc(OC)c(NC(=O)COc2ccc(Cl)c(C)c2)c1,15%
4,CCN(CC)CCOc1c(C)cc(C)cc1Cl,52% (active)
5,O=c1/c(=C/c2cc([N+](=O)[O-])ccc2OCCCOc2ccccc2)sc2nc3ccccc3n12,4%
6,Cc1ccccc1-c1nc2cc(NC(=O)c3ccc(-c4ccccc4[N+](=O)[O-])o3)ccc2o1,37%
7,CS(=O)(=O)N(Cc1ccc(Cl)cc1)c1ccc(C(=O)Nc2cccc(C(F)(F)F)c2)cc1,1%
8,CCOC(=O)C1=C(C)N=c2s/c(=C\c3ccc(-c4ccc(Cl)cc4)o3)c(=O)n2C1c1ccc(OC)c(OC)c1 (centres undefined),13%
9,C=CCc1ccc(OCCOCCOc2ccc(C)cc2I)c(OC)c1,13%
10,O=C(Oc1ccc(Cl)cc1)c1ccc(Cl)cc1,11%
11,COc1ccc(C(=O)Nc2cccc(/C=C/C(=O)c3ccccc3)c2)cc1OC,3%
12,NS(=O)(=O)c1ccc(CCNC(=O)/C=C/c2cccc([N+](=O)[O-])c2)cc1,4%
13,O=C(O/N=C(/c1ccccc1)c1ccncc1)c1ccc(Cl)cc1Cl,18%
14,Cc1ccc(C)n1-c1ccc(C(=O)O)c(O)c1,99% (active)
15,Cc1ccc2nc(-c3ccc(NC(=O)Cc4ccccc4)cc3)sc2c1,52% (active)
16,CC(C)COc1ccc(C(=O)Nc2ccc(-c3nc4ncccc4o3)cc2)cc1,8%
17,Cc1cc2nn(-c3ccc(Cl)cc3)nc2cc1NC(=O)c1ccc([N+](=O)[O-])cc1Cl,50% (active)
18,COc1ccc2c(c1)-c1c(ssc1=S)C(C)(C)N2C(=O)CN1C(=O)c2ccccc2C1=O,0%
19,CC(=O)Nc1ccc(NC(=O)c2cccc3ccccc23)cc1,32%
20,C=CCNC(=S)Nc1ccc2nc3c4ccccc4c4ccccc4c3nc2c1,24%
21,O=C1c2ccc(-c3nc4ccccc4c(=O)o3)cc2C(=O)N1c1cccc(I)c1,0%
22,CC(=O)c1ccc(N2CCN(C(=O)c3cc(F)c(F)cc3Cl)CC2)c(F)c1,7%
23,Cc1ccc2nc(-c3cc(NC(=S)NC(=O)c4cccc(F)c4)ccc3Cl)oc2c1,51% (active)
24,CCOc1ccc2nc(SCc3ccc(OC)c(F)c3)sc2c1,20%
25,Cc1ccc(-c2ccccc2)n1-c1ccccc1C(=O)O,12%
26,COc1ccc(NC(=O)c2ccc(C)c([N+](=O)[O-])c2)cc1,6%

# — PubChem BioAssay AID372 (MTDP, 2006)
